Data published in PubChem BioAssay.
Active and inactive are the calls of the source.

Experiments:
[1] = test system: Human papillomavirus type 1a protein E7 (residues 44-93); experiment: HPV1a E7 fragment binders on microarrays, primary screen, biochemical, small-molecule microarray, residues 44-93, 635 nm fluorescence (AID 1108); conditions: small-molecule microarray binding, fluorescence 635 nm; higher = more signal;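 further: E7 fragment applied at 1 µg/mL in TBST for 1 h at 4 C; score combines spot fluorescence with its signal to noise ratio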
[2] = modulators of HCV replicon luciferase signal, primary screen, HCV replication inhibitor project, Huh7 cells, luciferase reporter (AID 1109); conditions: 48 h, higher = more signal;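 further: huh7 hepatoma cells harbouring a luciferase neomycin HCV replicon reporter; luciferase luminescence as measure of HCV replicon replication; test concentration not given here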
[3] = target: Left-right determination factor 2 (Homo sapiens) (UniProt O00292); experiment: LEFTY2 binders on small-molecule microarrays, primary screen, biochemical, small-molecule microarray, 635 nm fluorescence scan (AID 1110); conditions: LEFTY2 binding, higher = more signal
[4] = target: Calmodulin-1 (Homo sapiens) (UniProt P0DP23); experiment: CALM1 binders on microarrays, EGTA buffer, profiling panel, biochemical, small-molecule microarray, Cy5-labelled CALM1 (AID 1111); conditions: Cy5-CALM1 binding fluorescence, higher = more signal;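 further: labelled calmodulin applied in Tris saline Tween buffer holding calcium plus EGTA and DTT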
[5] = target: Calmodulin-1 (Homo sapiens) (UniProt P0DP23); experiment: calcium-bound CALM1 binders on microarrays, profiling panel, artefact control for SMM control-protein annotation, biochemical, small-molecule microarray, Cy5-labelled CALM1, plus calcium (AID 1112); conditions: Cy5-CALM1 binding fluorescence, higher = more signal;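 further: score merges spot fluorescence with signal to noise from triplicate slides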
[6] = small-molecule microarray binders of probe aWnt5a, primary screen, biochemical, biotinylated probe, 635/667 nm fluorescence (AID 1113); conditions: higher = more signal;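 further: score merges 667 nm fluorescence intensity with signal-to-noise per printed feature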
[7] = small-molecule microarray binders of probe aShh, primary screen, biochemical, biotinylated probe, 635/667 nm fluorescence (AID 1114); conditions: higher = more signal;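 further: probe is biotin-labelled aShh protein from a stem cell growth factor screen; measures binding of labelled protein to compounds printed on the slide; score merges feature fluorescence at 667 nm with signal-to-noise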
[8] = small-molecule microarray binders of probe aNog, primary screen, biochemical, biotinylated probe, 635/667 nm fluorescence (AID 1115); conditions: higher = more signal;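 further: probe is biotinylated aNog protein used at 0.15 µg/mL for 1 h at 4 C; z-score combines 667 nm fluorescence of each spot with its signal to noise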
[9] = target: Torsin-1A-interacting protein 1 (Homo sapiens) (UniProt Q5JTV8); experiment: LAP1 binders from COS7 cell lysate, primary screen, small-molecule microarray, 635/667 nm fluorescence (AID 1116); conditions: COS7-hLAP1 lysate binding, 635 nm fluorescence, higher = more signal
[10] = target: Alpha-bungarotoxin (Bungarus multicinctus) (UniProt P60615); experiment: alpha-bungarotoxin binders on microarray, profiling panel, artefact control for SMM control protein annotation, biochemical, small-molecule microarray, Alexa647 label, 635/667 nm fluorescence (AID 1117); conditions: alpha-BTX-A647 binding fluorescence, higher = more signal
Albumin (Bos taurus) = Albumin (Bos taurus) (UniProt P02769); experiment: bovine serum albumin binders on microarray, profiling panel, artefact control for SMM control protein annotation, biochemical, small-molecule microarray, Alexa647 label, 635/667 nm fluorescence (AID 1118); conditions: BSA-A647 binding, fluorescence 635 nm, higher = more signal;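 further: score merges 667 nm emission intensity and signal-to-noise per printed compound spot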
[11] = small-molecule microarray binders of probe aXIP, primary screen, biochemical, NeuroSMM set, 635/667 nm fluorescence (AID 1119); conditions: higher = more signal, called active from +8 up or from −8 down;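 further: probe is the protein aXip251-270 applied at 1 µg/mL to compound-printed slides; binding of probe to printed compounds measured as 667 nm fluorescence plus signal to noise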
[12] = small-molecule binders of probe aNOTCH3, primary screen, biochemical, small-molecule microarray, 635/667 nm fluorescence (AID 1120); conditions: higher = more signal;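 further: probe is a biotin-tagged antibody raised against NOTCH3 rather than NOTCH3 protein; score merges spot fluorescence near 667 nm with spot signal to noise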
[13] = small-molecule binders of probe aNOTCH2, primary screen, biochemical, small-molecule microarray, 635/667 nm fluorescence (AID 1121); conditions: higher = more signal;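 further: score merges feature fluorescence read at 667 nm with its signal to noise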
[14] = target: Carbonic anhydrase 2 (Homo sapiens) (UniProt P00918); experiment: CAII small-molecule binders, profiling panel, biochemical, small-molecule microarray, Alexa647-labelled CAII (AID 1122); conditions: CAII-A647 binding fluorescence, higher = more signal
[15] = COS7 lysate on small-molecule microarray, probe aHis, 635 nm (AID 1123); conditions: COS7 cell lysate, fluorescence, higher = more signal;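 further: z-score combines 667nm fluorescence intensity with signal-to-noise per printed compound spot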
[16] = compound binding in COS7 lysate, probe aLAP1, primary screen, cell lysate, small-molecule microarray (AID 1124); conditions: probe aLAP1, fluorescence, higher = more signal;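 further: lysate comes from COS7 cells expressing LAP1 and is applied at 0.3 µg/mL; score merges spot fluorescence near 667 nm with signal-to-noise over triplicate slides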
Sam68 (KHDRBS1) = experiment: Sam68 small-molecule binders, primary screen, biochemical, small-molecule microarray, 635 nm fluorescence (AID 1125); conditions: small-molecule microarray binding, higher = more signal;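 further: score merges 667 nm channel intensity with signal to noise over triplicate slides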
[17] = test system: Chordin-like protein 2 (CHRDL2); experiment: CHRDL2 small-molecule binders, primary screen, biochemical, small-molecule microarray, 635 nm fluorescence (AID 1126); conditions: small-molecule microarray binding, fluorescence 635 nm; higher = more signal;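 further: printed compound slides probed with Chrdl2 protein at 4 µg/mL for 1 h at 4 C; score merges 667 nm emission intensity with signal to noise over three replicate slides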
[18] = target: Concanavalin-A (Canavalia ensiformis) (UniProt P02866); experiment: ConA small-molecule binders, primary screen, artefact control for SMM control protein annotation, biochemical, small-molecule microarray, Alexa647 label, 635 nm (AID 1127); conditions: ConA-A647 binding fluorescence, higher = more signal;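 further: z combines 667 nm emission intensity with signal-to-noise across three replicate slides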
Concanavalin-A (Canavalia ensiformis), sequence (P02866 whole entry, looked up): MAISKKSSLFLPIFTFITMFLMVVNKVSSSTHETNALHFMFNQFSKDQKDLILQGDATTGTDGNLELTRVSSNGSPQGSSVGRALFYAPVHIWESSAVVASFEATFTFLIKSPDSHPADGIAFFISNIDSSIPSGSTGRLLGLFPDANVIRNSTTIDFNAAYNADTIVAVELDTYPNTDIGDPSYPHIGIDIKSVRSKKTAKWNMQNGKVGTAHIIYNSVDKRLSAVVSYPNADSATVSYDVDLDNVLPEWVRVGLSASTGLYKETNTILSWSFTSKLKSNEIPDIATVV

Torsin-1A-interacting protein 1 (Homo sapiens), sequence (Q5JTV8 whole entry, looked up): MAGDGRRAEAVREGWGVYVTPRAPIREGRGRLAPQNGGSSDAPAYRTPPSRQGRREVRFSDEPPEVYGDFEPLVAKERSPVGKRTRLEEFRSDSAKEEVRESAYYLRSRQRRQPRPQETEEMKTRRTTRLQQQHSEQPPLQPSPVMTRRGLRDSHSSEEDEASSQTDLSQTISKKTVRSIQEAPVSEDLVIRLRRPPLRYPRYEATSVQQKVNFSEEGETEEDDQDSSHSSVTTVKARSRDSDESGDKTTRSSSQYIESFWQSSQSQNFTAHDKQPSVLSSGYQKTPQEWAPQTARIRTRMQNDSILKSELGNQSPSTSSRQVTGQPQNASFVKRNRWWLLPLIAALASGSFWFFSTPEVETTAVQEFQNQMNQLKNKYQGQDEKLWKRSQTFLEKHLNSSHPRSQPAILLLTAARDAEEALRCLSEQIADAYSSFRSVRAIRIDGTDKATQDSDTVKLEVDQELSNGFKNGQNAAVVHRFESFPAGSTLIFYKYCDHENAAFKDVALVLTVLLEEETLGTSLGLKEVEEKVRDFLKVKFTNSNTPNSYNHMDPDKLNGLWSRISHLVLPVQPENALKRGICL
Alpha-bungarotoxin (Bungarus multicinctus), sequence (P60615 whole entry, looked up): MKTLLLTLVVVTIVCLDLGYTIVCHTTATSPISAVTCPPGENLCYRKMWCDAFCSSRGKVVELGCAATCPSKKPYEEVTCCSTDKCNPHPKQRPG
Left-right determination factor 2 (Homo sapiens), sequence (O00292 whole entry, looked up): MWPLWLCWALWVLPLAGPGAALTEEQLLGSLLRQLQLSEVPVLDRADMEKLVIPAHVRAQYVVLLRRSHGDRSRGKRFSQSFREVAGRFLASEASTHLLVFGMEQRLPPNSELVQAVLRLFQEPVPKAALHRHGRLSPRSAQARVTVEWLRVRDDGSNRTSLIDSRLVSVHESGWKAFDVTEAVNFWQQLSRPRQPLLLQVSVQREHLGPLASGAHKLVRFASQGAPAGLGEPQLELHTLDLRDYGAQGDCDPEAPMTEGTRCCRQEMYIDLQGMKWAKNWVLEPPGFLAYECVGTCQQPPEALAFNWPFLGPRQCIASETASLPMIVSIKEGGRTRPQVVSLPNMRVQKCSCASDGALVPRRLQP
Albumin (Bos taurus), sequence (P02769 whole entry, looked up): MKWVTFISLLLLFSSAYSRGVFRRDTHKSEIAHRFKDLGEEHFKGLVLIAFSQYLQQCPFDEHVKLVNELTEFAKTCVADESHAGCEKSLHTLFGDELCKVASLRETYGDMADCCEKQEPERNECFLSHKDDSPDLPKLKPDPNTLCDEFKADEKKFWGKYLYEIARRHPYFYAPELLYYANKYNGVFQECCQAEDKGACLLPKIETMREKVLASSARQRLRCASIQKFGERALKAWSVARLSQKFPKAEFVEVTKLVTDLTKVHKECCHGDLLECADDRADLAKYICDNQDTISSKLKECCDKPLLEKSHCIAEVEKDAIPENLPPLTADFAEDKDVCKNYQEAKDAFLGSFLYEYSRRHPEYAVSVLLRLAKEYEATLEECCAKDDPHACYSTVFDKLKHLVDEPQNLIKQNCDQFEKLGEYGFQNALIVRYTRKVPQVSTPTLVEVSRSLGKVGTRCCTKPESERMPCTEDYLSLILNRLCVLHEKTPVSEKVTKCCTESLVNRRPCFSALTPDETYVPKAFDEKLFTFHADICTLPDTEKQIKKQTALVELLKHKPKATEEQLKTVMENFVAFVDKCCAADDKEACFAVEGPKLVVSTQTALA

Structure (SMILES)	composite z-score [1]	z-score [2]	composite z-score [3]	composite z-score [4]	composite z-score [5]	composite z-score [6]	composite z-score [7]	composite z-score [8]	composite z-score [9]	composite z-score [10]	composite z-score (Albumin (Bos taurus))	composite Z-score [11]	composite z-score [12]	composite z-score [13]	composite z-score [14]	composite z-score [15]	composite z-score [16]	composite z-score (Sam68 (KHDRBS1))	composite z-score [17]	composite z-score [18]
C=C(CCCC)/C(=C/C[C@H](OC(=O)c1ccncc1)c1cccc(OCCO)c1)c1cnc2ccccc2c1	1.39	-2.46	0.354	0.0734	-0.731	-0.0459	-0.0035	-0.0496	-0.064	0.551	0.677	-0.12 (inactive)	0.211	-0.0649	0.861	1.17	0.423	1.26	0.51	0.831
COc1cc(C(O)C2C=CC3C(=O)N(c4ccccc4)C(=O)C3N2Nc2ccccc2F)cc(OC)c1OC (stereo not given)	1.48	-0.892	0.2	1.05	-0.383	0.0357	-0.0146	1.11	0.512	0.983	0.834	0.0894 (inactive)	0.0436	0.0409	0.648	3.14	0.443	1.32	-0.755	1.1
CC1CC/C=C\[C@H]2OC34C=CCN(Cn5nnc6ccccc65)C(=O)[C@H]3N(CCCCCCO)C(=O)[C@@H]4C2C(=O)O1 (stereo not given in full)	-0.0257	0.0151	-1.7	0.259	0.659	-0.232	-0.0709	0.0021	0.145	-0.551	-0.252	0.347 (inactive)	-0.427	-0.214	0.398	-0.0339	0.523	-0.682	-1.25	0.257
C=CCNC(=O)[C@H]1[C@@H]2C(=O)O[C@@H](c3ccccc3)[C@@H](c3ccccc3)N2[C@@H](c2ccc(OCCO)cc2)[C@]12C(=O)Nc1ccccc12	1.39	-1.4	-0.514	1.85	0.345	-0.0405	-0.0505	0.666	1.87	1.4	0.989	1.76 (inactive)	-0.261	-0.0877	0.74	2.7	1.15	1.29	-0.832	1.13
COc1ccc([Si](C)(C)[C@@H]2[C@@H](CC(=O)N(CCO)Cc3ccccc3)O[C@]3(C(=O)N(Cc4ccc(I)cc4)c4ccccc43)[C@H]2C)cc1	0.684	-4.03	0.792	1.61	0.54	-0.0718	0.531	-0.0815	1.23	0.375	-0.596	0.317 (inactive)	0.456	0.02	0.414	0.568	0.965	0.793	1.36	0.817
